{"source": "the supplement of paper PMC10338343", "note": "± gives the standard deviation."}
{"system": "MILI (PIWIL2) piRISC loaded with L1MC piRNA (26 nt)", "test": "pre-steady-state target cleavage rate (min^-1); guide: L1MC piRNA 5'p-UAACUAAAUACUAUGCAAGCUGUAGG; higher = faster piRNA-guided slicing of the target", "details": "auxiliary factor: 500 nM mouse GTSF1", "description": "(§1)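 Cleave-'n-Seq: a library of target RNAs (target site embedded in constant flanks, ACAGCATTCCGCGTTAGTGATATCCG... 5' flank; DNA-blocked outside the site) at 0.1 nM was incubated with 1 nM active mouse MILI or MIWI piRISC (synthetic 5'-monophosphorylated piRNA guide) with or without 500 nM mouse GTSF1 at 33 °C for 1 min to 16 h. Uncleaved targets were sequenced and normalised to non-target controls, and the pooled three trials were fitted to a burst-and-steady-state model to give the pre-steady-state cleavage rate (min^-1; k3 is constrained to at most 1e-4). Sequence is the target site only; target names encode pairing extent (gX:gY) and contiguous / 1-mismatch / 2-mismatch / bulge geometry. Fits with R² ≤ 0 are excluded.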"}
{"sequence": "UCCUCCUACAGCUUGCAUUGUUUUUAGUUA", "pre-steady-state target cleavage rate": "0.0161 ± 0.0055"}
{"sequence": "UCCUGGAUGUCGAUGCAUAGUAUUGUAGUUA", "pre-steady-state target cleavage rate": "0.0505 ± 0.016"}
{"sequence": "UCCUGGAUCAGCUUGCAUAGUUUUAAGUUA", "pre-steady-state target cleavage rate": "0.0366 ± 0.008"}
{"sequence": "UCCUGCAUACAGCUUGCAUAGUAUUUAGUUA", "pre-steady-state target cleavage rate": "0.554 ± 0.047"}
{"sequence": "UCCUGGAUCAGCUUGCAUUGUAUUUUGUUA", "pre-steady-state target cleavage rate": "0.1 ± 0.019"}
{"sequence": "UCCUGGAUGUGCUUGCAUACUAUUUAGUUA", "pre-steady-state target cleavage rate": "0.0281 ± 0.0064"}
{"sequence": "UCCUGGAUGUCCUUGCAUAGUAUUUAGUAUA", "pre-steady-state target cleavage rate": "0.191 ± 0.03"}
{"sequence": "UCCUGGAUGAGCUUGCUAUAGUAUUUAGUUA", "pre-steady-state target cleavage rate": "0.00431 ± 0.0032"}
{"sequence": "UCCUGGAUCAGCUUGCAUAGUAUUCUAGUUA", "pre-steady-state target cleavage rate": "0.239 ± 0.034"}
{"sequence": "UCCUGGAUGUCGUUGCAUAGUAAUUAGUUA", "pre-steady-state target cleavage rate": "0.116 ± 0.022"}
{"sequence": "UCCUCCUACAGCAUGGAUAGUAUUUAGUUA", "pre-steady-state target cleavage rate": "0.269 ± 0.014"}
{"sequence": "UCCUGGAUCAGCUUGCAUAGUAUUAACUUA", "pre-steady-state target cleavage rate": "0.0348 ± 0.011"}
{"sequence": "UCCUGGAUGUCGUUGCAUAGUAUUUAGUUUA", "pre-steady-state target cleavage rate": "0.178 ± 0.018"}
{"sequence": "UCCUGGAACAACUUGCAUAGUAUUUAGUUA", "pre-steady-state target cleavage rate": "0.262 ± 0.022"}
{"sequence": "UCCUCCUACAGCUUGCAUAGUAUUUAGUUG [g2:g26:cont:t1G]", "pre-steady-state target cleavage rate": "0.158 ± 0.016"}
{"sequence": "UCCUGCUACAGCUUGCAUAGUUAUUUAGUUA", "pre-steady-state target cleavage rate": "0.0195 ± 0.0087"}
{"sequence": "UCCUGGAUGAACUUGCAUAGUAUUUAGUUA", "pre-steady-state target cleavage rate": "0.128 ± 0.013"}
{"sequence": "UCCUGGAACAGCUUGCAUACUAUUUUGUUA", "pre-steady-state target cleavage rate": "0.0261 ± 0.0092"}
{"sequence": "UCCUGGAUCAGCUUGCAGAGUAUUUAGUUA", "pre-steady-state target cleavage rate": "0.111 ± 0.015"}
{"sequence": "UCCUCCUACAGCUUGCAUAGUAUUUUCAUA", "pre-steady-state target cleavage rate": "0.091 ± 0.02"}
{"sequence": "UCCUGGAACACCUUGCAUAGUAUAUAGUUA", "pre-steady-state target cleavage rate": "0.189 ± 0.033"}
{"sequence": "UCCUGGAUCUGCUUGCAUAGUAUUUAGUUA", "pre-steady-state target cleavage rate": "0.229 ± 0.016"}
{"system": "MILI (PIWIL2) piRISC loaded with L1MC piRNA (26 nt)", "test": "pre-steady-state target cleavage rate (min^-1); guide: L1MC piRNA 5'p-UAACUAAAUACUAUGCAAGCUGUAGG; MIWI and MILI are mouse PIWI proteins and EfPiwi is from a freshwater sponge; tags in brackets are library labels; higher = faster piRNA-guided slicing of the target", "details": "auxiliary factor: none (no GTSF1)", "description": "as §1"}
{"sequence": "UCCUCCUACAGCUUGCAUUGUUUUUAGUUA", "pre-steady-state target cleavage rate": "0.0039 ± 0.002"}
{"sequence": "UCCUGGAUCAGCUUGCAUAGUUUUAAGUUA", "pre-steady-state target cleavage rate": "0.00531 ± 0.0024"}
{"sequence": "UCCUGCAUACAGCUUGCAUAGUAUUUAGUUA", "pre-steady-state target cleavage rate": "0.0104 ± 0.0034"}
{"sequence": "UCCUGGAUCAGCUUGCAUUGUAUUUUGUUA", "pre-steady-state target cleavage rate": "0.00344 ± 0.0026"}
{"sequence": "UCCUGGAUGUGCUUGCAUACUAUUUAGUUA", "pre-steady-state target cleavage rate": "0.00431 ± 0.0022"}
{"sequence": "UCCUGGAUGUCCUUGCAUAGUAUUUAGUAUA", "pre-steady-state target cleavage rate": "0.00617 ± 0.0026"}
{"sequence": "UCCUGGAUCAGCUUGCAUAGUAUUCUAGUUA", "pre-steady-state target cleavage rate": "0.00658 ± 0.0024"}
{"sequence": "UCCUGGAUGUCGUUGCAUAGUAAUUAGUUA", "pre-steady-state target cleavage rate": "0.00563 ± 0.002"}
{"sequence": "UCCUCCUACAGCAUGGAUAGUAUUUAGUUA", "pre-steady-state target cleavage rate": "0.00942 ± 0.0022"}
{"sequence": "UCCUGGAUCAGCUUGCAUAGUAUUAACUUA", "pre-steady-state target cleavage rate": "0.00289 ± 0.0028"}
{"sequence": "UCCUGGAUGUCGUUGCAUAGUAUUUAGUUUA", "pre-steady-state target cleavage rate": "0.0103 ± 0.0039"}
{"sequence": "UCCUGGAACAACUUGCAUAGUAUUUAGUUA", "pre-steady-state target cleavage rate": "0.0104 ± 0.0027"}
{"sequence": "UCCUCCUACAGCUUGCAUAGUAUUUAGUUG [g2:g26:cont:t1G]", "pre-steady-state target cleavage rate": "0.0087 ± 0.0025"}
{"sequence": "UCCUGCUACAGCUUGCAUAGUUAUUUAGUUA", "pre-steady-state target cleavage rate": "0.00428 ± 0.0024"}
{"sequence": "UCCUGGAUGUCGAACCAAGUAUUUAGUUA", "pre-steady-state target cleavage rate": "< 0.0001"}
{"sequence": "UCCUGGAUGAACUUGCAUAGUAUUUAGUUA", "pre-steady-state target cleavage rate": "0.00751 ± 0.0026"}
{"sequence": "UCCUGGAUCAGCUUGCAGAGUAUUUAGUUA", "pre-steady-state target cleavage rate": "0.00641 ± 0.002"}
{"sequence": "UCCUGGAUCUGCUUGCAUAGUAUUUAGUUA", "pre-steady-state target cleavage rate": "0.00944 ± 0.002"}
